# The list is not random: actives were taken first. Their share in the collection is about 2.3%.
# Hsp90 Hop PPI = qHTS Assay for Disrupters of an Hsp90 Co-Chaperone Interaction | AID 595, 2007 | Potency, µM (top dose mostly 57 µM) | Hsp90 C-terminal peptide / TPR2A (Hop) interaction, human | AlphaScreen TPR2A-His6 binding biotin-Hsp90 C-terminal peptide | 71,000 tested, 0.44% active; active = well fitted curve in either direction with a large enough effect; inconclusive = small, poorly fitted or top-dose-only effect, or another doubt
# Tau filament bind = qHTS Assay for Tau Filament Binding; Microtubule-associated protein tau (Homo sapiens), P10636; recombinant tau filaments, thioflavin S fluorescence, 15 h; filaments grown with octadecylsulfate alongside compound; Potency, µM (top dose mostly 57.1 µM); 71,000 tested, 2% active; AID 596, 2007;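 note: actives lower thioflavin S fluorescence by blocking filaments or displacing dye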
#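 Tau 2 uM in ThS buffer dispensed; compound added; 60 uM ODS added (finals 1 uM tau, 30 uM ODS); 15 h 37 C; fluor ex450/em510.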
# BRCT PPI red = qHTS Assay for Inhibitors of BRCT-Phosphoprotein Interaction (Red Fluorophore) | 75,000 tested, 0.03% active | BRCT-phosphopeptide binding, red fluorescence polarization | Breast cancer type 1 susceptibility protein (Homo sapiens), P38398 | Potency, µM (highest dose often 76.9 µM), most hits filed as inhibitors | AID 892, 2007
#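 Rhodamine-labelled pBACH1 10-mer (100 nM) bound to BRCT domain (100 nM) at pH 7.3; compounds incubated 12 min room temperature, polarization read. Free peptide defines full inhibition; unlabelled decapeptide titrated as control.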
# YjeE inh = qHTS Assay for Inhibitors of YjeE. purified YjeE enzyme, qHTS inhibition assay. Potency, µM. 71,000 tested, 0.05% active
#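 Fluorescence polarization of a BODIPY Texas Red–ADP probe (2 uM) bound to purified YjeE (10 uM) was read after 15 min room-temperature incubation with compounds. Loss of polarization marks inhibitors; ADP serves as titrated control.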
# DNA Pol III inh = qHTS Assay for Inhibitors of DNA Polymerase III Holoenzyme System | reconstituted DNA polymerase III holoenzyme replication, biochemical | Potency, µM (doses to about 57.1 µM) | 71,000 tested, 0.25% active
#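 Reconstituted *E. coli* holoenzyme (0.35 nM Pol III, 1 nM beta, 154 nM SSB, 2 nM primase) was preincubated with compound for 15 min at RT. Synthesis on 1.4 nM ssM13Gori ran 35 min, then was stopped with PicoGreen/EDTA and read as dsDNA fluorescence.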
# BRCT PPI green = qHTS Assay for Inhibitors of BRCT-Phosphoprotein Interaction (Green Fluorophore); Breast cancer type 1 susceptibility protein (Homo sapiens), P38398; BRCA1 BRCT-phosphopeptide binding, green fluorescence polarization; Potency, µM (top dose mostly 76.9 µM), hits mostly inhibitors; 75,000 tested, 0.05% active; AID 875, 2007
#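 Fluorescence polarization: His-tagged BRCT (~35 kDa BRCA1 C-terminus, 250 nM) bound to 100 nM fluorescein-labeled phosphorylated 10-aa BACH1 peptide, pH 7.3 phosphate buffer with DTT and Tween 20. Compounds incubated 12 min at room temperature; inhibition read as lowered polarization.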
# Numbers stand for hits; i = inactive; ? = inconclusive; nt = not tested or not shown; [ ] = remark or other dose. Unless noted, calls come from the whole dose curve; as a rule, active = well fitted curve in the direction sought with a large enough effect; inconclusive = small, poorly fitted or top-dose-only effect, or another doubt; inactive = no such curve, though single readings can be large; an effect the other way counts as inactive or inconclusive.
SMILES,Hsp90 Hop PPI,Tau filament bind,BRCT PPI red,YjeE inh,DNA Pol III inh,BRCT PPI green
O=C(O)c1cc(-c2ccco2)nc2ccccc12,i,i,i,i,i,i
Oc1ccc(-c2nc3ncccn3c2Nc2ccc3c(c2)OCO3)cc1,i,i,i,i,i,i
Cc1ccc(-c2cc(C(=O)NCCCn3ccnc3)c3cc(Br)ccc3n2)o1,i,16µM,i,i,i,i
O=c1cc(CO)occ1O,i,i,i,i,i,i
O=C(NCCCn1ccnc1)C(F)(F)C(F)(F)C(=O)NCCCn1ccnc1,25µM,i,i,i,i,i
Cc1ccc(-c2cc(C(=O)NC3=NCCS3)c3cc(Br)ccc3n2)o1,i,13µM,i,i,i,i
CC(C)(C)c1ccc(-c2nnc3sc(-c4ccccn4)nn23)cc1,2µM,?,i,i,i,i
c1ccc(-c2ccc(N3CCCC4(CCNCC4)C3)cc2)cc1,?,3.2µM,i,i,i,i
COC(=O)[C@@]1(Cc2ccc(OC)cc2)[C@H]2c3cc(C(=O)N(C)C)n(CCN4CNCC4=O)c3C[C@H]2CN1C(=O)c1ccccc1,i,i,i,i,i,i
c1ccc(-c2nn3c(-c4ccncc4)nnc3s2)nc1,?,13µM,i,i,i,i
COc1ccc(NC(=O)c2ccc(-c3ccc(-c4noc(C)n4)cc3C)cc2)cc1OCCN(C)C,i,i,i,i,?,i
Cc1ccc(-c2nnc3sc(-c4ccncc4)nn23)cc1,i,25µM,i,i,i,i
Nc1cc(N)c(OCC(F)(F)F)cc1OCC(F)(F)F,i,16µM,i,i,i,i
COc1cccc(-c2cc(NCc3cnc(C)cn3)ncn2)c1,i,i,i,i,i,i
O=C(O)c1ccc(CO)o1,i,i,i,i,i,i
CN1C(=O)CC(N2CCC(c3nc4ccccc4[nH]3)CC2)C1=O (centres undefined),i[2.3 µM],20µM,i,i,i,i
CC(=O)Nc1ccc2c(c1)/C(=C/c1ccc([N+](C)(C)C)cc1)c1ccccc1-2,i[11 µM],3.2µM,i[15.4 µM],i,i[11.4 µM],i[15.4 µM]
Oc1c(-c2cc(-c3ccco3)[nH]n2)ccc2ccccc12,?,16µM,i,i,i,i
COc1cc2c(cc1OC)-c1c(oc3cc(O)cc(O)c3c1=O)CO2,nt,nt,i,nt,nt,i[3.08 µM]
Cc1nc(N)sc1-c1csc(Nc2ccccc2)n1,?,20µM,i,i,i,i
CC(C)C(=O)NC(=O)C1CCCN1C(=O)/C=C/c1ccccc1 (centres undefined),nt,nt,i[15.4 µM],nt,nt,i[15.4 µM]
COc1ccc(C(NC(C)=O)c2ccc3cccnc3c2O)c(OC)c1 (centres undefined),16µM,i,i,i,i,i
CCN(CC)CCn1c(-c2ccccc2)nc2c(N3CCOCC3)nc(C)nc21,i,i,i,i,i,i
CCOC(=O)/C(C#N)=C1/C=Cc2ccccc2N1CC,i,16µM,i,i,i,i
Cc1cccc(NC(=O)Nc2ccc(C#N)cc2)n1,i,i,i,i,25µM,i
SMILES,Hsp90 Hop PPI,Tau filament bind,BRCT PPI red,YjeE inh,DNA Pol III inh,BRCT PPI green
COc1ccc2c3c(ccc2c1)N[C@H](C(=O)O)CC3,i[11 µM],i[11.4 µM],i[15.4 µM],i,i[11.4 µM],i[15.4 µM]
CCOC(=O)C1=C(C)NC(C)=C(C(=O)OC)[C@H]1c1cccc(Cl)c1Cl,i,i,i,i,i,i
OC(CN(c1ccccc1)c1ccccc1)Cn1cnc2ccccc21 (centres undefined),i,13µM,i,i,i,i
CC(=O)Nc1ccccc1C=C1c2ccccc2-c2ccccc21,i[11 µM],i[11.4 µM],i[15.4 µM],i,i[11.4 µM],i[15.4 µM]
c1ccc(-c2ccc(N3CC4(CCNCC4)C3)cc2)cc1,?,13µM,i,i,i,i
Nc1nc(-c2c[nH]c3ccccc23)cs1,i,25µM,i,i,i,i
COc1ccc(-c2nc3cnc(Nc4cccc(OC)c4)nc3n(Cc3cccs3)c2=O)cc1,i,i,i,i,i,i
CN(C)c1ccc(-c2nn3c(-c4ccncc4)nnc3s2)cc1,i,i,i,i,i,i
Cc1ccc(CCNC(=O)C2CCCN2S(=O)(=O)c2ccc3c(c2)CCC(=O)N3)cc1 (centres undefined),i,i,i,i,i,i
COc1ccc(NC(=O)C2CCCN2S(=O)(=O)c2ccc3c(c2)CCC(=O)N3)c(OC)c1 (centres undefined),i,25µM,i,i,i,i
Cc1cccc(NC(=O)Nc2cccc(C#N)c2)n1,i,i,i,i,i,i
Cc1ccc(C)n1-c1ccc(N2CCOCC2)cc1,?,25µM,i,i,i,i
CC(C)CO/N=C1/[C@H]2O[C@@H]2[C@@H](O)[C@H]2[C@H]1CCn1c(=O)n(-c3ccccc3)c(=O)n12,nt,nt,i[15.4 µM],nt,nt,i[15.4 µM]
COc1ccc(OC)c(Nc2nc(-c3sc(N)nc3C)cs2)c1,?,10µM,i,i,i,i
Cn1cc(C2=C(c3cn(CCCSC(=N)N)c4ccccc34)C(=O)NC2=O)c2ccccc21,nt,nt,i,nt,nt,i
CN(C)CCCn1cc(C2=C(c3c[nH]c4ccccc34)C(=O)NC2=O)c2ccccc21,?,2µM,i,i,i,i
Cc1ccc(C(=O)Nc2ccc(S(=O)(=O)O)c3cc(S(=O)(=O)O)cc(S(=O)(=O)O)c23)cc1NC(=O)c1cccc(NC(=O)Nc2cccc(C(=O)Nc3cc(C(=O)Nc4ccc(S(=O)(=O)O)c5cc(S(=O)(=O)O)cc(S(=O)(=O)O)c45)ccc3C)c2)c1,?,?,i,i,32µM,i
Cc1ccc(-c2nc3ncccn3c2Nc2ccc3c(c2)OCO3)o1,i,13µM,i,i,i,i
O=C(C1CCCCC1)N1CCC(c2nc3ccccc3[nH]2)CC1,i,i,i,i,i,i
c1ccc(-c2ccc(N3CC[C@@]4(CCCNC4)C3)cc2)cc1,i,i,i,i,i,i
N#Cc1c(-c2ccco2)cc(-c2cccnc2)nc1N,?,i,?,i,32µM,?
CC(C)C(=O)NC(c1ccco1)c1ccc2cccnc2c1O (centres undefined),10µM,i,i,i,i,i
Clc1ccc(-c2nnc3sc(-c4ccccn4)nn23)cc1,i,i,i,i,i,i
Cc1ccc(-c2nc3ncccn3c2NC2CCCC2)o1,i,13µM,i,i,i,i
c1cn2c(NC3CCCC3)c(-c3ccc(N4CCOCC4)cc3)nc2cn1,i,i,i,i,i,i
COCC(=O)Nc1c(I)c(C(=O)NC[C@@H](O)CO)c(I)c(C(=O)N(C)C[C@@H](O)CO)c1I,?,i,i,i,i,i
